# Screens deposited in PubChem BioAssay by National Center for Advancing Translational Sciences (NCATS).
# ATXN2 expr inh: inhibitors of ATXN2 expression; 360,000 tested, 0.72% active; HEK-293 ATXN2-luciferase reporter, luminescence, 24 h; Potency, µM (highest dose often 57 µM), usual class: inhibitors; further: nearly all actives have a fitted effect of over 55% in size
#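 qHTS (up to 57 uM final) was run with 24 h compound exposure of reporter cells at 37 °C. Each well was multiplexed: SteadyGlo luminescence measured ATXN2-luciferase expression after a fluorogenic Gly-Phe-AFC viability readout (25 uM final).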
# S2 tox: reduces viability in counter-screen for ATXN expression inhibitors; S2 cells (HEK-293 line with an ATXN2-luciferase reporter) viability, CellTiter-Fluor protease fluorescence, 24 h; Potency, µM (highest dose often 56.7 µM), hits mostly cytotoxic; 400,000 tested, 0.49% active; AID 651635; further: nearly all actives have a fitted effect of over 40% in size
# TGFb SMAD3 inh: TGF-b pathway inhibition | Potency, µM (highest dose often 46.1 µM), most hits filed as inhibitors | HepG2 CAGA-GFP TGF-b/SMAD3 reporter, GFP fluorescence, 18 h; TGF-beta stimulated, 500 pg/mL final | 410,000 tested, 1.2% active; further: nearly all actives have a fitted effect of over 65% in size
#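 Using HEPG2 CAGA-GFP reporter cells at 1000 cells/well, we pinned test compounds, stimulated with recombinant TGF-beta (500 pg/mL final) and measured total well GFP after 18 h.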
# uPA surface inh: inhibitors of cell surface uPA generation. 330,000 tested, 0.31% active. cell surface uPA generation assay, qHTS. Potency, µM (top dose mostly 38.3 µM), most hits filed as inhibitors. AID 540303; active means well fitted inhibition curve with a large enough effect; inconclusive means small, poorly fitted or top-dose-only effect; inactive means no such curve, though single readings can be large or run the other way; tested in mouse RAW 264.7 cells; further: nearly all actives have a fitted effect of over 55% in size
# HepG2 tox: HepG2 cytotoxicity, counter-screen for TGF-b inhibitors; HepG2 CAGA-GFP viability, ATP luminescence, 18 h; Potency, µM (top dose mostly 46.1 µM), most hits filed as cytotoxic; 410,000 tested, 0.76% active
#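 CellTiter-Glo luminescence gave cytotoxicity after 18 hours at 37 degrees C. The cells were HepG2 CAGA-GFP in 1% FBS DMEM, stimulated with 500 pg/mL TGF-beta after compound addition. %Activity was normalised to no-cell wells (complete cell-killing) and DMSO (no toxicity), and curves were fitted and classified.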
# Giardia killer: kills Giardia lamblia; Giardia lamblia trophozoite viability; activity change, % at 7.66 µM, hits read low; 340,000 tested, 0.15% active; in the data active means activity change below about -80%; inconclusive means between about -30% and that limit;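 further: parasites exposed to compound for two days anaerobically before the ATP read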
#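 ATP-content bioluminescence gauges trophozoite survival. Cells (100/well) receive compound and incubate anaerobically for 48 hrs at 37 deg C; detection reagent follows for 15-30 min at room temperature.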
# Hits are given with their value; – = inactive; ? = inconclusive; · = not tested or not shown; ! = a repeat was not active. Only some compounds are listed: those with a hit (about 2.6% of all), similar ones and a draw of the others. Unless noted, the call rests on the fitted dose curve; in most records, active means well fitted curve in the direction sought with a large enough effect; inconclusive means small, poorly fitted or top-dose-only effect, or another doubt; inactive means no such curve, though single readings can be large; an effect the other way counts as inactive or inconclusive.
SMILES,ATXN2 expr inh,S2 tox,TGFb SMAD3 inh,uPA surface inh,HepG2 tox,Giardia killer
O=C(Nc1ccc(Cl)cc1)Nc1cc([N+](=O)[O-])ccc1F,–,?,–,–,–,–
Cc1cnc(SCc2ccccn2)nc1C1CCCN(C(=O)c2coc3c2C(=O)CCC3)C1 (stereo not given),·,–,·,·,·,·
COc1cc(NC(=O)c2cnc(N)s2)cc(C(=O)Nc2cccc(C(F)(F)F)c2)c1,–,35.5µM!,?,–,–,–
O=C(Nc1ccccc1C(=O)N/N=C/c1ccccc1)c1ccco1,–,–,–,–,–,–
COc1ccc(-c2nc3c(=O)n(C)c(=O)nc-3n(C)n2)cc1,·,·,0.355µM,·,0.562µM,-98.7
C[C@H]1CN(C2CCCCC2)C(=O)[C@@H]1CC(=O)NCc1ccccc1,–,–,?,–,–,–
Cc1cccc(N2CCN(C(=S)Nc3ccc4nc(N5CCN(C)CC5)cc(C)c4c3)CC2C)c1 (stereo not given),·,·,?,–,10µM,-89
N#CC(C#N)=C1C(=O)N(CCN2CCOCC2)c2ccccc21,–,?,?,–,22µM,–
O=C(/C=C/c1ccccc1[N+](=O)[O-])N1CCc2ccccc2C1,–,?,–,–,–,–
N#C/C(=C\c1ccc(Sc2ccc(Cl)cc2)o1)c1nc2ccccc2[nH]1,–,–,–,–,–,–
CCOC(=O)c1c(-c2ccccc2)oc2ccc(NS(=O)(=O)c3ccc(OC)cc3)cc12,·,·,13µM,·,–,·
CC(C)(C)c1ccc(Oc2ccc(NC(=O)c3ccco3)cn2)cc1,·,?,11.2µM,1.26µM,–,–
CC(C)(C)OC(=O)N1CCC(c2c(C(=O)NCCCN3CCc4ccccc4C3)cnn2-c2ccccc2)CC1,·,·,?,·,–,·
CN(C)c1ccc(/C=C/c2ccccn2)cc1,·,·,–,·,–,·
COc1ccc(Cl)cc1C(=O)Nc1ccc2nc3n(c(=O)c2c1)CCCC3,–,–,–,–,–,–
COc1ccc(C(=O)NCCN2CCCC2)cc1,–,–,–,–,–,–
CN(c1ccc(O)cc1)c1nc(O)c(C2=c3ccccc3=NC2=O)s1,·,28µM,?,–,–,–
CCCc1ncc(C(=O)O)s1,–,–,·,·,·,·
CC(C)Oc1cc(NC(=O)CSCC(=O)Nc2cccc(C(F)(F)F)c2)c(Cl)cc1Cl,?,?,11.2µM,–,–,–
Cc1cccc(NCc2nc3ccccc3n2CCOc2ccccc2C)c1,?,?,11µM,·,–,·
CCCCC[C@H]1CN(C2CCCCC2)C(=O)[C@@H]1CC(=O)NCc1ccccc1,?,·,11.2µM,–,15.8µM!,–
CCOc1ccc(CCN2C(=S)N([C@@H](CC(C)C)CN3CCC[C@@H]3CN3C(=S)NC[C@@H]3CC(C)C)C[C@@H]2CC(C)C)cc1,–,?,–,·,–,·
CC(C(=O)O)c1ccc(/C=C2\CCCCC2=O)cc1 (stereo not given),–,–,·,·,·,·
CCOC(=O)N1CCC(c2cc(=O)n3[nH]c(C)c(-c4ccc(F)cc4)c3n2)CC1,32µM,–,–,?,–,–
CC1CCCCN1CCCNC(=O)c1ccc2c(c1)NC(=O)CN2C (stereo not given),·,–,–,·,–,·
SMILES,ATXN2 expr inh,S2 tox,TGFb SMAD3 inh,uPA surface inh,HepG2 tox,Giardia killer
O=C(c1ccco1)N1CCN(C(=O)c2ccco2)C1=S,–,?,11µM,–,–,–
O=C(NCC(c1ccco1)N1CCCCC1)c1ccc([N+](=O)[O-])s1 (stereo not given),?,–,16µM,–,–,?
CCCN1C(C(=O)c2ccccc2)=C(OC(=O)c2ccc(F)cc2)c2ccccc2S1(=O)=O,·,·,17.8µM,·,–,·
O=C(CCCCn1c(=O)[nH]c2ccccc2c1=O)N1CCN(c2cccc(C(F)(F)F)c2)CC1,–,?,–,–,–,–
CCNc1ccc(Br)cc(C(=O)/C=C/c2c(Cl)cccc2Cl)c1=O,?,?,–,–,–,–
Cc1cccc(N=C2NN=C(c3c(C)[nH]c4ccccc34)CS2)c1,28µM,?,–,–,–,–
O=C1c2ccc3c4c(ccc(c24)C(=O)N1c1cccc(O)c1)C(=O)N(c1cccc(O)c1)C3=O,·,?,4µM,?,4.5µM,–
O=C(CC(C(=O)O)c1ccc(Cl)cc1)c1ccc(Br)cc1 (stereo not given),–,–,–,–,10µM,–
CN1CCN(Cc2nc3ccccc3c(=O)n2Cc2nc(-c3ccc([N+](=O)[O-])cc3)cs2)CC1,?,?,16µM,–,11µM,–
CCOC(=O)[C@H]1O[C@H]1C(=O)N[C@@H](CC(C)C)C(=O)NCCC(C)C,–,·,·,·,·,·
CCN(CCCNC(=O)c1cc2cc3ccc(OC)cc3nc2s1)c1ccccc1,·,·,–,·,–,·
O=C(N/N=C/c1ccc([N+](=O)[O-])o1)C1CCCC1,–,–,?,–,–,-93.5
Cc1ccnc(NC(=O)c2cc3ccccc3o2)c1,?,–,–,2µM,–,?
CC(C)(C)OC(=O)N(c1cccc2cccnc12)S(=O)(=O)c1ccccc1Br,·,·,4.5µM,·,–,–
O=C(Nc1ccccc1Cl)N1CCN(c2ccc3nnc(-c4ccc(F)cc4)n3n2)CC1,–,–,?,–,–,–
N#CC1(NC(=O)COC(=O)c2cc([N+](=O)[O-])ccc2N2CCOCC2)CCCCC1,–,?,?,–,–,–
O=C(CCCN1CCC(n2c(=S)[nH]c3ccccc32)CC1)c1ccc(F)cc1,·,–,·,·,·,·
CCNC(=O)Nc1ccc2ncc(Nc3ccc(C)cc3)nc2n1,–,·,·,·,·,·
CN(C)c1ccc(-c2c(C3C4C=CCCC4(C)C(=O)N3Cc3ccccc3)ccc3ccccc23)cc1 (stereo not given),·,·,?,·,–,–
NS(=O)(=O)c1ccc(CCNc2nn3c(-c4cccc(OC(F)(F)F)c4)cnc3s2)cc1,25.1µM,?,?,·,–,·
COc1cc(NC(=O)N2CCC(CN3CCOCC3)CC2)cc(OC)c1OC,·,·,–,·,–,·
OCCNc1nc(Nc2ccccc2)nc2ccccc12,–,–,?,–,–,–
CCOc1ccc(OCc2cccc(C(=O)N3CCCCCC3)c2)cc1,·,–,–,–,–,–
CC1Sc2ccc(S(=O)(=O)CCC(=O)N3CCN(c4ccccc4)CC3)cc2NC1=O (stereo not given),–,–,–,–,–,–
COc1cc(CNC(C)c2ccccc2)cc(Br)c1OCc1ccccc1 (stereo not given),?,?,?,–,–,–
Cc1cnc(C)c(-c2cc(F)cc3c2OC(CNC(=O)CN2CCCC2)C3)n1 (stereo not given),·,–,·,·,·,·
CSc1cccc(NC(=O)C2CCCN(C(=O)c3cnn(-c4ccc(F)cc4)c3-n3cccc3)C2)c1 (stereo not given),·,·,18µM,·,–,·
CCN(CC)CCCN=C1N[C@@H](c2cccc(F)c2)C(C(=O)OC)=C(C)N1Cc1ccccc1,22µM,25µM,?,?,–,–
CCN1C(=NCc2cccc(C(F)(F)F)c2)N[C@@H](c2cccc(C(F)(F)F)c2)C(C(=O)OC)=C1C,·,·,3.55µM,·,–,·
